# Source: PubChem BioAssay (Broad Institute)
# The entries come from a sample that favours hits as a whole.
# Tg IFNy HTS – T. gondii growth inhibition with IFN-gamma, primary screen, cell-based. 69,000 compounds, 3.8% hits. Toxoplasma gondii growth in IFN-gamma-treated host cells; hits give low values. activity change, negative = inhibition, % (no concentration beside the values). AID 1259416, 2018; in the data active means activity change below about -70%, passing the limit was not always enough;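 further: host cells are HeLa cells infected with Toxoplasma gondii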
# A number is an active result; – = inactive; ! = a repeat was not active.
SMILES,Tg IFNy HTS
CCN1Cc2ccccc2C2(CCN(c3ccc(C)nn3)CC2)C1,–
c1cncc(OC[C@@]23COC[C@@H]2CN(Cc2cccs2)C3)c1,–
CC(=O)O[C@@]12CO[C@@H]1C[C@H](O)[C@@]1(C)C(=O)[C@H](O)C3=C(C)[C@@H](O)C[C@@](O)([C@@H](OC(=O)c4ccccc4)[C@H]21)C3(C)C,-76!
Cc1noc(C)c1CN1CCO[C@@H]2CN(C(C)C)C[C@@H]21,–
O=C(Nc1ccc(Oc2ccccc2)cc1)c1cc2cccnc2n(Cc2ccc(F)cc2)c1=O,–
Cc1ccc(N2CCC3(CC2)COCCN3C)nn1,–
Cc1noc(C)c1CN1CCC2(CC1)C(=O)N(CCO)CCN2C,–
O=C1CCC2(CCCN(Cc3cnc[nH]3)C2)N1 (stereo not given),–
CN1CCN(S(=O)(=O)c2cn(C)cn2)Cc2cccnc21,–
Cc1cc2ncc3c(n2n1)CC1CCC3N1Cc1cn[nH]c1-c1cccs1 (stereo not given),–
CC1CCN(CC(C)(C)CN2C3CCC2CC(O)(c2ccc(F)cc2)C3)CC1 (stereo not given),–
CCCN(CCC)C1CCc2ccc(O)cc2C1 (stereo not given),-76!
CC(C)CN1C[C@@H]2c3nc(N(C)C)ncc3CS(=O)(=O)[C@H]2C1,–
C=CC1CN2CCC1CC2[C@@H](OC(=O)c1ccc(OC)cc1)c1ccnc2ccccc12 (stereo not given in full),–
CC[C@@]1(O)C(=O)OCc2c1cc1n(c2=O)Cc2cc3ccccc3nc2-1,-88
CCCc1nc(-c2ccccn2)nc(OC(=O)N(C)C)c1Cc1c(F)cccc1Cl,-98
COc1ccc2c(c1)C1(CCN(C(=O)[C@H](Cc3ccccc3)NC(C)=O)CC1)CC2CC(=O)O (stereo not given in full),–
O=C(NC1CCCCCCCCCCC1)c1cc2cccnc2n(Cc2ccc(Cl)cc2)c1=O,–
CN1C2CCC1CC(=NOC(=O)c1ccc(F)cc1)C2,–
C[C@H]1CCC/C=C/[C@@H]2C[C@H](O)C[C@H]2[C@H](O)/C=C/C(=O)O1,-77
CC(=O)Nc1cccc(NC(=O)c2cc3cccnc3n(Cc3ccc(F)cc3)c2=O)c1,–
Cn1cc(N2CC3(CCN(Cc4ccncc4)C3)CC2=O)cn1 (stereo not given),–
COCCN1C(=O)C2(CCN(Cc3cccn3C)CC2)c2ccccc21,–
CCOC(C(=O)OCCCN1CCCCCC1)(c1ccccc1)c1ccccc1,-80
Cc1cc(Cl)ccc1OCC(=O)O,–
SMILES,Tg IFNy HTS
CCCN(CCC)C1CCc2cccc(O)c2C1 (stereo not given),–
CCOCC12CCCOC1CCN(Cc1ccncc1)C2 (stereo not given),–
CNc1ccccc1C(=O)O,–
c1cncc(CN2CCO[C@H]3[C@@H](Oc4cccnc4)CC[C@H]32)c1,–
CC(CCc1ccccc1)NC(=O)c1cc2cccnc2n(Cc2ccc(Cl)cc2)c1=O (stereo not given),–
CCOc1c(CNCCc2c[nH]c3ccccc23)cccc1OC,–
O=C1[C@H]2CCN(Cc3ccccn3)C[C@H]2OCCN1c1ccsc1,–
O=C(O)COc1ccc(Cl)cc1Cl,–
COc1ccc(F)c(-c2ccc3c(c2)CNCC3)c1,–
CC1(C)C(=O)C=C[C@@]2(C)C1C(=O)C(=O)[C@]1(C)C2CC[C@@]2(C)[C@H](c3ccoc3)C[C@H]3O[C@]321 (stereo not given in full),-79
CCCCOC(=O)c1ccc(NC(=O)c2cc3cccnc3n(Cc3ccc(F)cc3)c2=O)cc1,–
OCCN1CCOC2C(COc3ncccn3)CCC21 (stereo not given),–
CCCN1C(=O)C(C(=O)/C=C/c2ccc(C)cc2)C2c3ccccc3OC13CCCCC23 (stereo not given),–
CC(C)=CCC[C@]1(C)C=Cc2c(O)c3c(c(CC=C(C)C)c2O1)O[C@]12C(=C[C@@H]4C[C@H]1C(C)(C)O[C@@]2(CC=C(C)C(=O)O)C4=O)C3=O,-85
CCCCC(CC)COC(=O)c1ccccc1C(=O)OCC(CC)CCCC (stereo not given),–
COCCO[C@@H]1C[C@@H]2CN(C(=O)Cc3ccccn3)CCN2C1,–
CCN(CC)CCCNC(=O)c1cc2cccnc2n(Cc2ccccc2)c1=O,–
CN(Cc1ccncc1)C1CCC[C@@H]2CNC[C@@H]12 (stereo not given in full),–
C[C@]12CCC(=O)C=C1CC[C@@H]1[C@@H]2CC[C@]2(C)C(=O)CC[C@@H]12,–
C=C[C@H]1CN2CC[C@H]1C[C@@H]2[C@@H](OC(=O)OCC)c1ccnc2ccc(OC)cc12,–
CN1CCNC(=O)C12CCN(c1cccnc1)CC2,–
c1cncc(CN2CC[C@H]3[C@@H]2CCN3Cc2ccoc2)c1,–
COCCN1C[C@H]2CN(Cc3ccncc3)C[C@H]2C1=O,–
C=CCC(O)(CC=C)C(N)Cc1ccccc1 (stereo not given),–
C[CH2][Hg][S]c1ccccc1C(=O)O,-73!
SMILES,Tg IFNy HTS
CC(=O)OC[C@]12CCC(C)=C[C@H]1O[C@@H]1[C@H](O)[C@@H](OC(C)=O)[C@@]2(C)[C@@]12CO2,-81
CSc1ccccc1NC(=O)c1cc2cccnc2n(Cc2ccc(F)cc2)c1=O,–
C[C@@H]1O[C@@H](O[C@H]2C[C@@H](O)[C@]3(CO)[C@H]4[C@H](O)C[C@]5(C)[C@@H](C6COC(=O)C6)CC[C@]5(O)[C@@H]4CC[C@]3(O)C2)[C@H](O)[C@H](O)[C@H]1O (stereo not given in full),-99
CCCCCCC(=O)O[C@H]1CC[C@H]2[C@@H]3CCC4=CC(=O)CC[C@]4(C)[C@H]3CC[C@]12C,-75
Cc1noc(C)c1S(=O)(=O)N1CCN2CCNC(=O)C2C1 (stereo not given),–
COc1ccc(NC(=O)c2cc3cccnc3n(Cc3ccccc3F)c2=O)cc1,–
CCN(CC)CCOC1CCC2(C)C(=CCC3C4CCC(=O)C4(C)CCC32)C1 (stereo not given),–
CN1CCC2(CC1)C(=O)N(C)C2c1ccccc1 (stereo not given),–
O=C(Nc1ccc(C(F)(F)F)cc1)c1cc2cccnc2n(Cc2ccc(F)cc2)c1=O,–
O=C(Nc1ccc(F)cc1F)c1cc2cccnc2n(Cc2ccccc2F)c1=O,–
O=C(Nc1ccc(Br)cc1)c1cc2cccnc2n(Cc2ccccc2)c1=O,–
CN1Cc2ccccc2[C@@H]2c3cccc4[nH]cc(c34)C[C@H]21,-78
CCC1(O)C(=O)OCc2c1cc1n(c2=O)Cc2cc3ccccc3nc2-1 (stereo not given),-106
O=C(NC1CCCCCC1)c1cc2cccnc2n(Cc2ccccc2)c1=O,–
Cc1cc(CN2C[C@H]3CN(C(=O)c4ccsc4)CCO[C@@H]3C2)no1,–
Clc1cccc(-c2nccn2CCc2cnc[nH]2)c1,–
Cc1cnc(N2CCC3C(C[C@@H](CN(C)C)N3C)C2)nc1 (stereo not given in full),–
Fc1cnc(N2CCC3(CCCN3CC3CC3)CC2)nc1,–
CC(C)CCCC1(C)C=Cc2c(O)c3c(c(CCC(C)C)c2O1)OC12C(CC4CC1C(C)(C)OC2(CCC(C)C(=O)O)C4O)C3=O (stereo not given),–
CCCC1C(c2ccccc2)NC(c2ccccc2)CC1(O)c1ccc(F)cc1 (stereo not given),-97
Cn1cccc1C(=O)NC[C@H]1OC[C@H]2CCNC[C@@H]21,–
C=CCN1CCN(C2CCOC2)Cc2cccnc21 (stereo not given),–
Cc1noc(C)c1CN1CC2CC(C(=O)NC(C)C)C(C1)O2 (stereo not given),–
